This note sets out measurements from PubChem BioAssay (EPA / NIEHS).

Calls of active or inactive are those of the source. Rule for the calls: active = hit-call score of the fitted dose curve at least 0.9, where 1 is the maximum; inactive = score below 0.9.

Common to all, as to conditions: mRNA level, 48 h; actives raise or lower the signal
Read-out in assay [1]: NAD(P)H dehydrogenase [quinone] 1 (NQO1), NQO1 (gene 1728)
Nature of the assay: LTEA_HepaRG_NQO1: Life Technologies and Expression Analysis (LTEA) Assay for NAD(P)H dehydrogenase [quinone] 1 (NQO1) using HepaRG (AID 2283526). The method in brief: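 Differentiated human HepaRG cells in serum-free induction medium, dosed in duplicate for 48 h at 8 half-log concentrations up to 100 uM in 0.5% DMSO. NQO1 mRNA by qRT-PCR normalized to ACTB, GAPDH, POLR2A; bidirectional fit versus DMSO baseline.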

Read-out in assay [2]: Nuclear factor erythroid 2-related factor 2 (Homo sapiens) (UniProt Q16236)
Description: LTEA_HepaRG_NFE2L2: Life Technologies and Expression Analysis (LTEA) Assay for Nuclear factor erythroid 2-related factor 2 (NFE2L2) Transcription Factor using HepaRG (AID 2283527).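 For outcome: TaqMan qRT-PCR transcript level normalised to ACTB GAPDH and POLR2A housekeeping genes.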 The gist of the method: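 Transcript level of NFE2L2 is the read-out, measured by microfluidic TaqMan qRT-PCR and normalized to three housekeeping genes. Human HepaRG cultures received test chemical for 48 h at up to 100 uM in half-log steps. Gain or loss of signal is fitted relative to 0.5% DMSO.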

Read-out in assay [3]: succinate dehydrogenase complex iron sulfur subunit B (SDHB), SDHB (gene 6390)
Nature of the assay: LTEA_HepaRG_SDHB: Life Technologies and Expression Analysis (LTEA) Assay for succinate dehydrogenase complex iron sulfur subunit B (SDHB) using HepaRG (AID 2283528). The method in brief:
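Readout is SDHB transcript level by qRT-PCR, normalised to three housekeeping genes and fitted bidirectionally against 0.5% DMSO vehicle. Human HepaRG cells were treated for 48 h at up to 100 uM.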

Read-out in assay [4]: Signal transducer and activator of transcription 3 (Homo sapiens) (UniProt P40763)
Nature of the assay: LTEA_HepaRG_STAT3: Life Technologies and Expression Analysis (LTEA) Assay for Signal transducer and activator of transcription (STAT3) using HepaRG (AID 2283529). The method in brief: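 Read-out is STAT3 mRNA level by qRT-PCR, normalized to three housekeeping genes, in human HepaRG liver cells treated for 48 h. Concentrations ran from 100 uM downward in half-log steps; curves were fitted for gain or loss relative to 0.5% DMSO.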

Read-out in assay [5]: solute carrier (SLCO1B1), SLCO1B1 (gene 10599)
Description: LTEA_HepaRG_SLCO1B1: Life Technologies and Expression Analysis (LTEA) Assay for solute carrier (SLCO1B1) using HepaRG (AID 2283530). The method in brief: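 Gain or loss of SLCO1B1 mRNA is fitted against the 0.5% DMSO vehicle in human HepaRG liver cells treated 48 h at up to 100 uM in half-log steps. Expression comes from qRT-PCR normalized to endogenous controls.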

Read-out in assay [6]: Transforming Growth Factor (TGFA), TGFA (gene 7039)
Description: LTEA_HepaRG_TGFA: Life Technologies and Expression Analysis (LTEA) Assay for Transforming Growth Factor (TGFA) using HepaRG (AID 2283532). The gist of the method: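 HepaRG (human liver line), 48 h exposure, 8 conc. half-log down from 100 uM, 0.5% DMSO vehicle, duplicates; serum-free induction medium. TGFA mRNA by TaqMan qRT-PCR, ACTB/GAPDH/POLR2A normalization; gain/loss fit vs DMSO.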

Read-out in assay [7]: Transforming Growth Factor (TGFB1), TGFB1 (gene 7040)
Nature of the assay: LTEA_HepaRG_TGFB1: Life Technologies and Expression Analysis (LTEA) Assay for Transforming Growth Factor (TGFB1) Transporter using HepaRG (AID 2283533). The method in brief: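 Expression change of TGFB1 in human HepaRG cells is measured after a 48 h chemical exposure, up to 100 uM in 0.5% DMSO vehicle. Curves are fitted in both directions relative to the DMSO baseline.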

Read-out in a further assay: TIMP1, TIMP1 (gene 7076)
Nature of the assay: LTEA_HepaRG_TIMP1: Life Technologies and Expression Analysis (LTEA) Assay for TIMP1 using HepaRG (AID 2283534).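 For outcome: TaqMan qRT-PCR signal normalized to ACTB GAPDH and POLR2A housekeeping genes.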 The gist of the method: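 We dosed human liver HepaRG cultures for 48 hours with up to 100 uM test chemical and measured TIMP1 expression by qRT-PCR. Activity in either direction is fitted relative to the 0.5% DMSO vehicle.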

Read-out in assay [8]: sulfotransferase 2A1 (SULT2A1), SULT2A1 (gene 6822)
Description: LTEA_HepaRG_SULT2A1: Life Technologies and Expression Analysis (LTEA) Assay for sulfotransferase 2A1 (SULT2A1) using HepaRG (AID 2283531). The method in brief: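 Cells were plated and cultured 48 h, switched to serum-free induction medium, then dosed in duplicate for 48 h (8 concentrations, max 100 uM). RNA was isolated and SULT2A1 expression measured by qRT-PCR; gain or loss of signal fitted relative to DMSO.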

Read-out in assay [9]: Tumor necrosis factor receptor 1 (TNFRSF1A), TNFRSF1A (gene 7132)
Nature of the assay: LTEA_HepaRG_TNFRSF1A: Life Technologies and Expression Analysis (LTEA) Assay for Tumor necrosis factor receptor 1 (TNFRSF1A) using HepaRG (AID 2283535). The gist of the method: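 Expression of TNFRSF1A in human HepaRG liver cells was measured by qRT-PCR 48 h after chemical dosing (maximum 100 uM). Bidirectional curve fitting used 0.5% DMSO as baseline.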

Sequence of Signal transducer and activator of transcription 3 (Homo sapiens) (P40763 whole entry, looked up): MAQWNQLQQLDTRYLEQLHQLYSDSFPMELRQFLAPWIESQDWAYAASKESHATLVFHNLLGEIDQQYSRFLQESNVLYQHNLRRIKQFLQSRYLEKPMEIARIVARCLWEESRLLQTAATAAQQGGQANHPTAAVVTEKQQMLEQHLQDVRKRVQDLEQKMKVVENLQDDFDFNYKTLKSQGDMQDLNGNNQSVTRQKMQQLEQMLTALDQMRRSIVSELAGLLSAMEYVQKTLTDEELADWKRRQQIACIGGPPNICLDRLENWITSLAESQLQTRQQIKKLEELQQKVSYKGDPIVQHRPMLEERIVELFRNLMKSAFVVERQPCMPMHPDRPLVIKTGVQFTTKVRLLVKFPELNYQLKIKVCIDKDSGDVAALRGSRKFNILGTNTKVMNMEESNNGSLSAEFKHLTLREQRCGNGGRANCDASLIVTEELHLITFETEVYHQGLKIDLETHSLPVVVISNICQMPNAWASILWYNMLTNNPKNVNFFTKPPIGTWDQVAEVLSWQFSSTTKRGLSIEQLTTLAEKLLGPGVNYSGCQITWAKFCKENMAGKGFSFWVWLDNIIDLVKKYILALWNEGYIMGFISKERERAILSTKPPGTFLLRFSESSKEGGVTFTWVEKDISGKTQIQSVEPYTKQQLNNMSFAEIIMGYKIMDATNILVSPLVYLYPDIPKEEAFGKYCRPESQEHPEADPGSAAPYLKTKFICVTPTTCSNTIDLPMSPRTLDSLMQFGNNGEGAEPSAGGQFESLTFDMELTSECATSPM
Sequence of Nuclear factor erythroid 2-related factor 2 (Homo sapiens) (Q16236 whole entry, looked up): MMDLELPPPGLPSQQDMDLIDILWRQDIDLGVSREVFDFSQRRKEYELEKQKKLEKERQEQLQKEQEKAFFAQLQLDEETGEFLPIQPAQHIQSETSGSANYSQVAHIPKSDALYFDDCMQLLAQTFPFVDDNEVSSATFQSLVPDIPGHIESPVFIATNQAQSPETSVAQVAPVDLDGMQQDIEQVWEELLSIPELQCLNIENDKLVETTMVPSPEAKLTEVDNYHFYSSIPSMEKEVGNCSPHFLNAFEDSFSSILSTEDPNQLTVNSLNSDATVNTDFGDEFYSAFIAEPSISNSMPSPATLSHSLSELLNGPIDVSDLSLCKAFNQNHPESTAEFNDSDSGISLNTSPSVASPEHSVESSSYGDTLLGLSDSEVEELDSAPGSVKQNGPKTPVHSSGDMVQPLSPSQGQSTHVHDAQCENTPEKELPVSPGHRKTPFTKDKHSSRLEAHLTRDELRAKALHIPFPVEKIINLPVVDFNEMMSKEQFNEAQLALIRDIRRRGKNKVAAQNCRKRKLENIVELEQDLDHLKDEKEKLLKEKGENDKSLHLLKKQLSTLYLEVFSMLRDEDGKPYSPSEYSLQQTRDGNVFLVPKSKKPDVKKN

Regarding `CC(=O)c1ccc2c(c1)[C@H](NC(=O)c1ccc(F)cc1)[C@@H](O)C(C)(C)O2`, the outcome in assay [1], in assay [2], in assay [3], in [4], in assay [5] and in assay [6] was inactive. For the same compound, the outcome in assay [7] is “inactive”; with TIMP1, TIMP1 (gene 7076) it was “inactive”.

For the compound `C=CCCCCCCCCC(=O)O`, the compound was classed as inactive in [1], in assay [2], in assay [3], in assay [4], in assay [5] and in assay [8]. The outcome in assay [6] is “inactive”; in assay [7], “inactive”; with TIMP1, TIMP1 (gene 7076) it was “inactive”.

On to `CC[C@H]1OC(=O)[C@H](C)[C@@H](O[C@H]2C[C@@](C)(OC)[C@@H](O)[C@H](C)O2)[C@H](C)[C@@H](O[C@@H]2O[C@H](C)C[C@H](N(C)C)[C@H]2O)[C@](C)(O)C[C@@H](C)C(=O)[C@H](C)[C@@H](O)[C@]1(C)O`, for which the result in [1], in assay [2], in assay [3], in assay [4], in assay [5] and in [8] was inactive. The outcome is “inactive” in assay [6]; “inactive” in assay [7]; “inactive” in the assay with TIMP1, TIMP1 (gene 7076); “inactive” in assay [9].

With `CCCC(=O)OCC`, the call in assay [1], in assay [2], in [3], in assay [4], in assay [5] and in assay [8] was inactive. Moreover, the outcome in assay [6] was “inactive”; in assay [7], “inactive”; with TIMP1, TIMP1 (gene 7076), “inactive”; in assay [9] it was “inactive”.

With `CCCCCCCCO`, the call in assay [1], in [2], in assay [3], in [4], in assay [5] and in assay [8] was inactive. Besides, the outcome in [6] is “inactive”; in assay [7] it was “inactive”; with TIMP1, TIMP1 (gene 7076) it was “inactive”; in [9], “inactive”.

With `CCOC(=O)CC(CC(=O)OCC)(OC(C)=O)C(=O)OCC`, the call in [1], in assay [2], in assay [3], in [4], in assay [5] and in assay [8] was inactive. The outcome is “inactive” in assay [6]; “inactive” in assay [7]; “inactive” with TIMP1, TIMP1 (gene 7076); “inactive” in assay [9].

Take `O=C(O)CC(O)C(=O)O` (configuration not stated): the outcome in [1], in assay [2], in assay [3], in assay [4], in assay [5] and in [8] was inactive. Further, the outcome in assay [6] is “inactive”; in [7], “inactive”; with TIMP1, TIMP1 (gene 7076), “inactive”; in assay [9], “inactive”.

Take `CCc1cc(SCc2sc(-c3ccc(C(F)(F)F)cc3)nc2CN2CCN(c3ccc(OC)cc3)CC2)ccc1OCC(=O)O`: the AC50 (usually the midpoint of the concentration-response curve, whichever way the signal moves) in [1] was 8.39 µM (active); in assay [2], 91.8 µM (active); in assay [3], 93.7 µM (active); in assay [4] it was 93.3 µM (active); in assay [5], 7.63 µM (active); in [8], 5.72 µM (active). In addition, the AC50 is 6.99 µM (active) in assay [6]; 28.9 µM (active) in assay [7]; 94 µM (active) with TIMP1, TIMP1 (gene 7076).

With `Cn1c(=O)cc(Oc2ccc(F)cc2F)c2cnc(NCC(C)(C)O)nc21`, the call in assay [1], in assay [3], in assay [4], in assay [8], in assay [6] and in [7] was inactive. Also, the compound was called inactive with TIMP1, TIMP1 (gene 7076). Moreover, the AC50 in [2] was 1.3 µM (active).

Turning to `CCn1nc(Cc2ccccc2)cc1C1CCN(C[C@H]2C[C@H](N(C)[C@@H](C(=O)O)C(C)C)C[C@@H]2c2cccc(F)c2)CC1`, the outcome in assay [1], in assay [2], in assay [3], in assay [4], in assay [5] and in assay [6] was inactive. The outcome with TIMP1, TIMP1 (gene 7076) is “inactive”; in [9], “inactive”. In addition, the AC50 in assay [7] is 73.3 µM (active).

On to `Nc1nc2ncc(CNc3ccc(C(=O)N[C@@H](CCC(=O)O)C(=O)O)cc3)nc2c(=O)[nH]1`, for which the compound was called inactive in assay [1], in [2], in [3], in assay [4], in [8] and in [6]. Also, the outcome was “inactive” in assay [7] and “inactive” with TIMP1, TIMP1 (gene 7076).

With `O=C1OC(=O)C2C3C=CC(C3)C12` (configuration not stated), the compound was classed as inactive in assay [1], in assay [2], in assay [3], in assay [4], in assay [8] and in [6]. In addition, the outcome in [7] was “inactive”; with TIMP1, TIMP1 (gene 7076), “inactive”; in [9] it was “inactive”.

As for `CCCCC(CC)COC(=O)CCCCCCCCC(=O)OCC(CC)CCCC` (configuration not stated), the compound was classed as inactive in assay [1], in assay [2], in assay [3], in assay [4], in [5] and in assay [6]. Also, the outcome in assay [7] is “inactive”; in the assay with TIMP1, TIMP1 (gene 7076), “inactive”; in assay [9], “inactive”.

For the compound `CC(=O)OCCC(C)C`, the outcome in assay [1], in assay [2], in assay [3], in assay [4], in assay [5] and in [6] was inactive. Moreover, the outcome in [7] is “inactive”; with TIMP1, TIMP1 (gene 7076), “inactive”.

For `CC(C)(O)c1coc(S(=O)(=O)NC(=O)Nc2c3c(cc4c2CCC4)CCC3)c1`, the outcome in assay [1], in [2], in assay [3], in assay [4], in [5] and in assay [6] was inactive. Besides, the outcome in [7] is “inactive”; with TIMP1, TIMP1 (gene 7076), “inactive”.

Take `C1N2CN3CN1CN(C2)C3`: the call in [1], in assay [2], in [3], in [4], in assay [5] and in assay [6] was inactive. In addition, the outcome is “inactive” in assay [7]; “inactive” with TIMP1, TIMP1 (gene 7076); “inactive” in assay [9].

For the compound `O=C(OC[C@H]1O[C@@H](OC(=O)c2cc(O)c(O)c(OC(=O)c3cc(O)c(O)c(O)c3)c2)[C@H](OC(=O)c2cc(O)c(O)c(OC(=O)c3cc(O)c(O)c(O)c3)c2)[C@@H](OC(=O)c2cc(O)c(O)c(OC(=O)c3cc(O)c(O)c(O)c3)c2)[C@@H]1OC(=O)c1cc(O)c(O)c(OC(=O)c2cc(O)c(O)c(O)c2)c1)c1cc(O)c(O)c(OC(=O)c2cc(O)c(O)c(O)c2)c1`, the AC50 is 5.1 µM (active) in assay [1]; 15.2 µM (active) in assay [2]; 9.07 µM (active) in assay [5]; 6.41 µM (active) in assay [6]; 2.96 µM (active) in assay [7]; 15.2 µM (active) with TIMP1, TIMP1 (gene 7076). Also, the outcome in assay [3], in assay [4] and in assay [9] was inactive.

Take `COc1ccc2sc(C(=O)Nc3nnn[nH]3)c(OC(C)C)c2c1`: the outcome was “inactive” in assay [1]; “inactive” in [3]; “inactive” in assay [4]; “inactive” in assay [7]; “inactive” with TIMP1, TIMP1 (gene 7076). Moreover, the AC50 in assay [2] was 27.6 µM (active); in assay [5], 81.7 µM (active); in [6], 34 µM (active).

Turning to `CCOCCO`, the compound was classed as inactive in assay [1], in assay [2], in [3], in assay [4], in assay [8] and in assay [6]. In addition, the outcome in [7] is “inactive”; in the assay with TIMP1, TIMP1 (gene 7076), “inactive”.

As to `Cc1ccc(C)c(O)c1`, the call in assay [1], in assay [2], in assay [3], in [4], in assay [5] and in assay [6] was inactive. For the same compound, the outcome in assay [7] is “inactive”; with TIMP1, TIMP1 (gene 7076), “inactive”; in [9] it was “inactive”.

With `O=C(O)CCN(C1(C(=O)NO)CCCC1)S(=O)(=O)c1ccc(Oc2ccc(F)cc2)cc1`, the result in [1], in assay [2], in assay [3], in assay [4], in assay [5] and in assay [6] was inactive. The outcome was “inactive” in assay [7]; “inactive” in the assay with TIMP1, TIMP1 (gene 7076); “inactive” in assay [9].
